Broadly, the AC50 is the concentration giving half of the maximal activity seen.

Data on eight molecules can be found in PubChem BioAssay (EPA / NIEHS).

SMILES strings stand for the structures. Results filed as inconclusive are left out. Some compounds were tested as several samples or in several runs, with calls that do not always agree. Active and inactive are the calls of the source. How the source made its calls, unless noted: active means hit-call score of the fitted dose curve at least 0.9, where 1 is the maximum; inconclusive means response in the unintended direction; inactive means score below 0.9.

Read-out in assay [1]: X-box binding protein 1 (XBP1), XBP1 (gene 7494)
In words: LTEA_HepaRG_XBP1: Life Technologies and Expression Analysis (LTEA) Assay for X-box binding protein 1 (XBP1) using HepaRG (AID 2283540; active means hit-call score of the fitted dose curve at least 0.9, where 1 is the maximum; inactive means score below 0.9). To be noted: mRNA level, 48 h; actives raise or lower the signal. The method, boiled down:
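HepaRG, 48 h exposure, 8-pt half-log CRC top 100 uM, 0.5% DMSO vehicle, duplicates. Readout: TaqMan qRT-PCR of XBP1 mRNA, housekeeping-normalised (ACTB/GAPDH/POLR2A); bidirectional fit vs DMSO baseline.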

The nature of assay [2]: LTEA_HepaRG_LDH_cytotoxicity: Cytotoxicity Assessment in the Life Technologies and Expression Analysis (LTEA) Assay (AID 2283563). In a few lines: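 HepaRG (human liver line), 48 h exposure, 8-pt half-log series from 100 uM, 0.5% DMSO vehicle, duplicates. Read-out: LDH in spent medium. Positive-direction fit vs DMSO baseline.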
Assay [3] can be described thus: TOX21_p53_BLA_p2_viability: Viability Assessment in the Tox21 HCT-116 p53 Agonism Beta-lactamase Assay, Phase 2 (AID 2283591).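 Further: actives lower the ATP signal meaning cytotoxicity.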 The method, boiled down:
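HCT116 p53-bla cells, 4000/well, dosed after 5 h plating (217-fold dilution of DMSO stocks) and incubated 16 h at 37C. Viability taken as cellular ATP by CellTiter-Glo luminescence after 30 min RT; signal loss marks cytotoxicity.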

Assay [4] has as its target Cellular tumor antigen p53 (Homo sapiens) (UniProt P04637). In words: TOX21_p53_BLA_p2_ratio: Tox21 HCT-116 p53 Agonism Beta-lactamase Assay, Ratio, Phase 2 (AID 2283592). In a few lines:
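Readout: blue/green (460/530 nm) FRET emission ratio after 2 h CCF4-AM loading at room temperature, excitation 405 nm. HCT116 p53 bla cells, 16 h compound exposure at 37C, 5% CO2; agonist direction fitted against DMSO baseline.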

Assay [5] is described as follows: TOX21_p53_BLA_p3_viability: Viability Assessment in the Tox21 HCT-116 p53 Agonism Beta-lactamase Assay, Phase 3 (AID 2283593).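 Further: cells exposed to compound for 16 h before reading.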 The method, boiled down:
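HCT116 cells, 4000/well, dosed 5 h after plating by pin transfer (217-fold dilution from DMSO stock) and incubated 16 h at 37C, 5% CO2. Viability read as ATP luminescence with CellTiter-Glo after 30 min at room temperature.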

The target in assay [6] is Cellular tumor antigen p53 (Homo sapiens) (UniProt P04637). In words: TOX21_p53_BLA_p3_ratio: Tox21 HCT-116 p53 Agonism Beta-lactamase Assay, Ratio, Phase 3 (AID 2283596). The method, boiled down: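 Cells were seeded at 4000/well, rested 5 h at 37C, then dosed with DMSO compound solutions (217-fold dilution) for 16 h. CCF4-AM substrate was loaded for 2 h at room temperature, and the 460/530 nm emission ratio was fitted for gain of signal versus DMSO.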

The nature of assay [7]: TOX21_p53_BLA_p4_viability: Viability Assessment in the Tox21 HCT-116 p53 Agonism Beta-lactamase Assay, Phase 4 (AID 2283597).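 Further: hits lower the luminescence signal meaning cytotoxicity.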 In a few lines:
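ATP content by CellTiter-Glo luminescence, 30 min RT, read after the beta-lactamase ratio step. Cells: HCT116, 4000/well, compound added after 5 h, exposure 16 h at 37C. Signal loss = reduced viability.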

In assay [8] the target is Cellular tumor antigen p53 (Homo sapiens) (UniProt P04637). Put plainly: TOX21_p53_BLA_p5_ratio: Tox21 HCT-116 p53 Agonism Beta-lactamase Assay, Ratio, Phase 5 (AID 2283599). The method, boiled down: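 HCT-116 p53-bla cells (4000/well) plated 5 h, dosed with compound (217-fold DMSO dilution) for 16 h at 37 C; CCF4-AM substrate 2 h at room temperature. Activity is the 460/530 nm emission ratio (405 nm excitation), fitted in gain-of-signal direction versus DMSO.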

The target is the same in assay [9]. In words: TOX21_p53_BLA_p4_ratio: Tox21 HCT-116 p53 Agonism Beta-lactamase Assay, Ratio, Phase 4 (AID 2283601). In a few lines: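 HCT-116 p53 beta-lactamase reporter cells (4000/well) preincubated 5 h, then compound (217-fold dilution of DMSO stock) for 16 h at 37C. CCF4-AM substrate added 2 h at room temperature; 460/530 nm emission ratio fitted upward versus DMSO.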

Assay [10] can be described thus: Tanguay_ZF_120hpf_MORT_legacy: (Legacy) Oregon State University Tanguay Lab 120 Hour Post-fertilization zebrafish Assay for Mortality (AID 2283633). In a few lines: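 Brightfield scoring of embryo death (binary) at 24 and 120 hpf; static exposure 6–120 hpf, 28C, sealed and foil-covered. Pronase-dechorionated 5D wild-type larvae, single embryo per well. DMSO 0.64% v/v; trimethyltin chloride 5uM positive control.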

Assay [11] can be described thus: Tanguay_ZF_120hpf_YSE_legacy: (Legacy) Oregon State University Tanguay Lab 120 Hour Post-fertilization zebrafish Assay for Yolk Sac Edema (AID 2283634). The method, boiled down: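 Binary brightfield scoring of yolk sac edema at 120 hpf; DMSO baseline, gain-of-signal fitting. Dechorionated 5D larvae, one per well, static exposure 6–120 hpf, 28C, 0.64% DMSO. Dead embryos not scored.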

Assay [12] can be described thus: Tanguay_ZF_120hpf_AXIS_legacy: (Legacy) Oregon State University Tanguay Lab 120 Hour Post-fertilization zebrafish Assay for Body Axis Malformation (AID 2283635).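 On AC50: potency for an increased fraction of larvae scored with body axis malformation.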 The method, boiled down: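 Embryos: 5D wild-type, pronase-dechorionated 4 hpf; static exposure 6–120 hpf, 28C, sealed, dark, 1 embryo/well, 0.64% DMSO. 120 hpf axis malformation scored present/absent; dead embryos excluded. Analysed as gain of signal vs DMSO.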

Assay [13] in a line: Tanguay_ZF_120hpf_SNOU_legacy: (Legacy) Oregon State University Tanguay Lab 120 Hour Post-fertilization zebrafish Assay for Snout Malformation (AID 2283637). The method, boiled down:
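Binary brightfield scoring of snout malformation at 120 hpf. Dechorionated 5D wild-type embryos, one per well, static exposure from 6 hpf at 28C, sealed and dark; final DMSO 0.64% (vol/vol), DMSO as baseline; 5uM trimethyltin chloride positive control.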

Assay [14] is described as follows: Tanguay_ZF_120hpf_JAW_legacy: (Legacy) Oregon State University Tanguay Lab 120 Hour Post-fertilization zebrafish Assay for Jaw Malformation (AID 2283638). The method, boiled down:
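Binary jaw-malformation calls at 120 hpf by brightfield imaging; DMSO (0.64% v/v) = baseline. Embryos: 5D wild-type, pronase-dechorionated, one per well from 6 hpf, static exposure, 28C, sealed, dark.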

Assay [15] is described as follows: Tanguay_ZF_120hpf_OTIC_legacy: (Legacy) Oregon State University Tanguay Lab 120 Hour Post-fertilization zebrafish Assay for Otic Vesicle Malformation (AID 2283639). The method, boiled down: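 Wild-type zebrafish larvae, whole-embryo exposure from early stage to 120 hpf at 28C. Binary brightfield scoring of otic vesicle morphology, fitted in the positive direction against the DMSO baseline.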

The nature of assay [16]: Tanguay_ZF_120hpf_PE_legacy: (Legacy) Oregon State University Tanguay Lab 120 Hour Post-fertilization zebrafish Assay for Pericardial Edema (AID 2283640). The method, boiled down:
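Static waterborne exposure, 5D wild-type embryos, 28C, to 120 hpf; final DMSO 0.64% (vol/vol). Binary PE call at 120 hpf by brightfield; fitted upward vs DMSO baseline. 5uM trimethyltin chloride as positive control.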

Assay [17] is described as follows: Tanguay_ZF_120hpf_EYE_legacy: (Legacy) Oregon State University Tanguay Lab 120 Hour Post-fertilization zebrafish Assay for Eye Malformation (AID 2283636).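 Further: binary presence or absence of eye malformation scored by brightfield in 120 hpf larvae.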 The method, boiled down:
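5D wild-type embryos, pronase-dechorionated at 4 hpf; static exposure 6–120 hpf, 28C, dark; DMSO 0.64% final; 5uM trimethyltin chloride positive control. Binary eye-defect scoring at 120 hpf; dead embryos not scored.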

Assay [18] in a line: Tanguay_ZF_120hpf_BRAI_legacy: (Legacy) Oregon State University Tanguay Lab 120 Hour Post-fertilization zebrafish Assay for Brain Malformation (AID 2283641). The method, boiled down:
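Read-out: binary brain morphology call at 120 hpf (brightfield), fitted in gain-of-signal direction vs DMSO. Wild-type Tropical 5D embryos, static exposure, 28C, 0.64% DMSO final; 5uM trimethyltin chloride as positive control.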

Assay [19] can be described thus: ATG_XTT_Cytotoxicity: Cytotoxicity Assessment in the Attagene TRANS-FACTORIAL HepG2 Assay (AID 2283584). The method, boiled down: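 XTT readout of cell number in transfected HepG2 cells, 24 h post-dosing; DMSO serves as negative control and baseline, with activity taken as loss of viability signal.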

Sequence of Cellular tumor antigen p53 (Homo sapiens) (P04637 whole entry, looked up): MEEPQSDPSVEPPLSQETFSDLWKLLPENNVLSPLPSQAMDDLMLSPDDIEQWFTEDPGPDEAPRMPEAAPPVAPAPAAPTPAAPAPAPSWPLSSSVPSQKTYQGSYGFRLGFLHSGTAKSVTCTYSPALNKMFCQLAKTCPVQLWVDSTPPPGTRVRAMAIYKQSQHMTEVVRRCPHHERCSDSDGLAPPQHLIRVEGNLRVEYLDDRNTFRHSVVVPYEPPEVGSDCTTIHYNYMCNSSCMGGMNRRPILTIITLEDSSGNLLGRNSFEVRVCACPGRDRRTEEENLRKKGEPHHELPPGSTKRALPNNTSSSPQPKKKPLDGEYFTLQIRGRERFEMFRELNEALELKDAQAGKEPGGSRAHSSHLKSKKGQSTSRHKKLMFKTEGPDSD

Consider `CCCCC(O)(Cn1cncn1)c1ccc(Cl)cc1Cl` (configuration not stated), for which the call in assay [1], in assay [2], in assay [3], in [4], in [5] and in assay [6] was inactive. Moreover, the result in assay [10], in assay [11], in assay [12], in assay [13], in assay [14] and in assay [15] was inactive. Also, the molecule was called inactive in [16]. Further, the figures for the AC50 in [7], in assay [8] and in assay [9] were 82 µM (active), 72.8 µM (active) and 87 µM (active), respectively.
Regarding `CCN(CC)c1nc(C)cc(OP(=S)(OC)OC)n1`, the call in assay [1], in [2], in [3], in assay [4], in [6] and in assay [7] was inactive. Moreover, the outcome in [8], in assay [9], in assay [10], in [11], in assay [12] and in assay [17] was inactive. The call in assay [13], in assay [14], in assay [15], in assay [16] and in assay [18] was inactive.
For the molecule `O=c1n(Cl)c(=O)n(Cl)c(=O)n1Cl`, the call in assay [1], in assay [2], in assay [3], in [4], in assay [5] and in assay [8] was inactive. The result in assay [9], in [10], in assay [11], in [12], in assay [14] and in assay [15] was inactive. In addition, the call in assay [16] and in [18] was inactive.
Take `COCC(=O)N(c1c(C)cccc1C)C(C)C(=O)OC` (configuration not stated): the molecule was classed as inactive in [1], in assay [2], in [3], in assay [4], in assay [5] and in [6]. Besides, the molecule was classed as inactive in assay [7], in assay [8], in [9], in assay [10], in [11] and in assay [12]. Further, the molecule was called inactive in [13], in [14], in assay [16] and in assay [18].
Take `Nc1c(Cl)c(Cl)nc(C(=O)O)c1Cl`: the molecule was called inactive in assay [1], in [2], in assay [3], in assay [5], in assay [6] and in [7]. In addition, the outcome in assay [8], in [9], in [10], in [14], in [15] and in assay [16] was inactive. In [18], the call was inactive. In [4], the AC50 is 75.6 µM (active).
Take `CCCN(CC)CC1COC2(CCC(C(C)(C)C)CC2)O1` (configuration not stated): the result in assay [1], in [2], in assay [3], in assay [4], in [5] and in assay [7] was inactive. The outcome in assay [10], in assay [11], in assay [12], in [17], in assay [13] and in assay [14] was inactive. For the same molecule, the result in assay [15], in assay [16] and in [18] was inactive.
`Nc1c(Cl)c(F)nc(OCC(=O)O)c1Cl`: the result in assay [1], in assay [2], in [3], in assay [4], in assay [5] and in assay [6] was inactive. The outcome in assay [8], in [10], in assay [11], in assay [17], in [13] and in assay [14] was inactive. Also, the molecule was called inactive in assay [15] and in assay [16].
For `COP(=S)(OC)SCn1nnc2ccccc2c1=O`, the molecule was classed as inactive in assay [1], in assay [2], in assay [19], in [3], in assay [4] and in assay [5]. For the same molecule, the outcome in assay [6], in assay [7], in assay [8], in assay [9], in assay [10] and in assay [11] was inactive. Also, the molecule was classed as inactive in assay [17], in assay [13], in [14], in [15], in assay [16] and in assay [18]. Moreover, the AC50 in assay [4] was 73.9 µM (active); in assay [9], 43.5 µM (active); in [12] it was 17.3 µM (active).
